# Measured values: the supplement of paper PMC4723716
# Whole data set: some 3,600 compounds, median “viability index relative to DMSO control” near 0.81, cut for the lowest 2% near 0.13. The sample holds the lowest values, similar compounds and a random draw of the others, so the mix is not that of the screen.
# Test system: Plasmodium falciparum NF54 stage V gametocytes
# Experiment: viability index relative to DMSO control (fraction); higher = less gametocyte killing
# Conditions: 1.25 µM, incubation time: 72 h
# 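Further: Saponin-lysis sexual stage assay in serum-free medium: MitoTracker Red CMXRos staining plus saponin, high-content imaging, particle count per well divided by plate mean of DMSO wells.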
row,Structure (SMILES),viability index
1,CC(=O)N(C1=C(N(C)C)C(=O)c2ccccc2C1=O)c1cc(C)cc(C)c1,0.0811
2,CCN(CC)c1ccc(C=NNC(=O)c2ccc(Nc3nc(-c4ccccc4)cs3)cc2)c(O)c1,0.675
3,CN(C)CCCNc1c2ccccc2nc2ccccc12,0.0224
4,S=C(NN=Cc1ccccn1)NC1CC2CC1C1C=CCC21 (centres undefined),0.397
5,O=C(Nc1ccc(-c2nc3ccccc3[nH]2)cc1)c1cccc(C(=O)Nc2ccc(-c3nc4ccccc4[nH]3)cc2)n1,0.0331
6,O=S(=O)(NCCNc1ncnc2scc(-c3ccccc3)c12)c1ccc(Cl)c(Cl)c1,0.554
7,O=C1C(Sc2nc[nH]n2)=CC(=NS(=O)(=O)c2cccs2)c2ccccc21,0.707
8,COc1ccc(C(OCCS(=O)(=O)CCO)(c2ccccc2)c2ccc(OC)cc2)cc1,0.0248
9,CN(C)CCN1CCN(c2ccnc3cc4ccccc4cc23)CC1,0.84
10,CN(C)CCCNc1cc(-c2ccccc2)nc2ccccc12,0.913
11,Cc1cc(Nc2cccc(Cl)c2)nc2ccc(NC(=O)c3cccnc3)cc12,0.912
12,COc1cc(OC)c(NC(=O)C2c3ccccc3C(=O)N(C)C2c2cccs2)cc1Cl (centres undefined),0.546
13,CCN(CC)Cc1cc(Nc2ccnc3cc(Cl)ccc23)ccc1O,0.873
14,COc1cccc(CNc2cc(C(=O)NCCNC(C)=O)cc(S(=O)(=O)N(C)C)c2)c1OC,1.32
15,COC(=O)c1ccc(C=NNc2cc(C)nc3ccc(OC)cc23)cc1,0.0573
16,COc1ccccc1NC1=CC(=NS(=O)(=O)c2cccs2)c2ccccc2C1=O,0.0154
17,COc1ccc(CNC2CCN(c3cccc(NC(=O)C4CC4)c3)CC2)cc1,1.12
18,O=[N+]([O-])c1cccc(Cl)c1N1CCN(S(=O)(=O)Cc2ccccc2)CC1,1
19,Cc1cc2nc(NC(=N)N)nc(C)c2cc1C,0.718
20,Fc1cccc2sc(Nc3nc(-c4ccccn4)cs3)nc12,0.322
21,Cc1ccc2c(c1)C(C)(c1ccc(Cl)cc1)CC(C)(C)N2C(=O)COc1ccc2ccccc2c1 (centres undefined),0.826
22,CC[n+]1c(SC)ccc2cc(OC)ccc21,0.681
23,O=C(Nc1ccc2oc(-c3ccccc3F)nc2c1)c1ccc([N+](=O)[O-])o1,0.128
24,COc1ccc(S(=O)(=O)N=C2C=C(Nc3ccccc3)C(=O)c3ccccc32)cc1,0.232
25,CNC(=O)c1nn(C)c2c1CC(NCC1CCCCC1)CC2 (centres undefined),0.702

row,Structure (SMILES),viability index
1,CC(C)(C)CC(C)(C)c1ccc(O)c(CN2CCN(CCC#N)CC2)c1,0.735
2,Cc1ccc(-c2nc3cc(NC(=O)c4ccc([N+](=O)[O-])o4)ccc3o2)cc1Br,0.0755
3,CCN1CCC(NC2CCCc3c2[nH]c2ccc([N+](=O)[O-])cc32)CC1 (centres undefined),1.07
4,C[n+]1ccccc1C=Cc1cc(Br)ccc1O,0.819
5,Cc1oc2c(c1C(=O)NCc1cccnc1)C(=O)c1ccccc1C2=O,0.231
6,Cc1nonc1C(=O)NN=Cc1ccc([N+](=O)[O-])o1,0.871
7,CC(=O)N(C1=C(N2CCOCC2)C(=O)c2ccccc2C1=O)c1ccc(I)cc1,0.14
8,CCOC(=O)c1c(-c2ccccc2)oc2c1C(=O)c1ccccc1C2=O,0.461
9,Cc1ccc(NC(=O)c2ccc(NCCCN3CCCCCC3)c([N+](=O)[O-])c2)cc1F,1.51
10,CCC(=O)NC(c1ccccc1Cl)c1cc(Cl)c2cccnc2c1O (centres undefined),0.86
11,OC1CCCCC1C1(NC(=S)Nc2ccccc2)CCCCC1 (centres undefined),1.08
12,CC1CCN(C(=O)C(C)N(c2ccccc2)S(C)(=O)=O)CC1 (centres undefined),0.917
13,O=C(c1ccc([N+](=O)[O-])cc1)c1ccc(Cl)c(Cl)c1,0.574
14,Cc1c(Cl)cccc1NCC(=O)NN=C1CCCC1,0.779
15,CCOc1ccc(CCN2C(=S)N(c3cccc(C(F)(F)F)c3)C(=O)C2CC(=O)Nc2ccc(C(=O)OC)cc2)cc1OCC (centres undefined),0.582
16,O=C(Nc1cc(Cl)cc(Cl)c1)Nc1cccc(C(F)(F)F)c1,1.06
17,COc1cc(Nc2cncc(-c3ccncc3)n2)cc(OC)c1OC,0.524
18,CC(=O)N(C1=C(N(C)C)C(=O)c2ccccc2C1=O)c1cccc(F)c1,0.0612
19,CCN(CC)c1ccc(C=C(C#N)c2nc3ccccc3[nH]2)o1,0.609
20,Cc1ccccc1N1C(=O)C2C3c4ccccc4C(C(=O)O)(c4ccccc43)C2C1=O (centres undefined),0.616
21,CC(=O)N(C1=C(N(C)C)C(=O)c2ccccc2C1=O)c1ccc(F)c(F)c1,0.0288
22,Cc1oc2c(c1C(=O)NCCCn1ccnc1)C(=O)c1ccccc1C2=O,0.0826
23,O=C1C=C(Nc2cccc(C(F)(F)F)c2)C(=O)c2ccccc21,0.0673
24,Cc1cccc(-c2nc3cc(NC(=O)c4ccc([N+](=O)[O-])o4)ccc3o2)c1,0.0679
25,O=C1C(Nc2ccc(O)cc2)=CC(=NS(=O)(=O)c2cccs2)c2ccccc21,0.306

row,Structure (SMILES),viability index
1,Oc1ccc(-c2cncnc2)cc1CNC1CCN(Cc2ccccc2)CC1,1
2,O=C(Nc1ccc(-c2nnc(-c3ccc(NC(=O)c4ccccc4[N+](=O)[O-])cc3)o2)cc1)c1ccccc1[N+](=O)[O-],0.756
3,CCCc1ccc(C(=O)NC(=O)c2ccccc2O)cc1,1.05
4,Cc1ccc(-c2noc(C3CCN(C(=O)Nc4ccc(C#N)cc4)CC3)n2)o1,0.957
5,CCN(CC)S(=O)(=O)c1cc(C(=O)O)ccc1Cl,0.971
6,Cc1nc2c(C)cccc2c(O)c1CC=C(Cl)Cl,0.759
7,Cc1ccc(-c2nc3cc(NC(=O)c4ccc(Cl)cc4Cl)ccc3o2)cc1,1.32
8,COc1ccc2nc(Nc3nc(-c4ccccn4)cs3)sc2c1,0.331
9,COc1ccc(NC(=O)c2cnn(-c3ccccc3)c2NC(=O)c2ccco2)cc1,0.846
10,O=C(NCc1ccccc1)C(c1ccc(F)cc1)N(Cc1ccco1)C(=O)c1cnccn1 (centres undefined),0.72
11,CCOc1ccc(Nc2cc(=O)oc3ccccc23)cc1,0.618
12,O=C(Nc1ccc(-c2nc3cc(NC(=O)c4cccs4)ccc3[nH]2)cc1)c1cccs1,1.05
13,CCOC(=O)c1c(NC(=O)CSc2nnc(CNC(=O)c3ccc(C)c(C)c3)n2C2CCCCC2)sc2c1CCC2,0.784
14,c1ccc(Nc2nc(-c3ccccn3)cs2)nc1,0.0653
15,CCC(=O)NC(c1cccc([N+](=O)[O-])c1)c1ccc2cccnc2c1O (centres undefined),1.12
16,CCOc1ccccc1C1C(C#N)=C(SCC(=O)Nc2ccc(Cl)cc2)NC(C)=C1C(=O)Nc1ccccc1 (centres undefined),0.5
17,CC(=O)N(C1=C(N2CCOCC2)C(=O)c2ccccc2C1=O)c1ccc(C(C)C)c(C)c1,0.509
18,CCOc1ccc2nc(C)cc(Nc3ccc(C)c(Cl)c3)c2c1,0.852
19,O=[N+]([O-])c1ccc2nc(Nc3ccc(Cl)c(Cl)c3)c(Nc3ccc(Cl)c(Cl)c3)nc2c1,0.0962
20,CC(=O)N(C1=C(N2CCCCC2)C(=O)c2ccccc2C1=O)c1ccc(F)cc1,0.721
21,c1ccc2c(c1)[nH]c1c(NCCN3CCCCC3)ncnc12,1.09
22,CCN(CC)S(=O)(=O)c1ccc2[nH]cc(C(=O)NCCCN3CCN(c4ccc(OC)cc4)CC3)c(=O)c2c1,1.14
23,Cc1cc(N2CCN(C)CC2)nc2ccc(NC(=O)c3ccc(Br)o3)cc12,0.924
24,CCOC(=O)c1cnc2c(OC)cccc2c1Nc1ccc(C(C)=O)cc1,1.27
